These sequences were tested against PUM1 PUF domain R1-KLV (Homo sapiens, UniProt Q14671 828-1176, S863K;R864L;Q867V) (assay: yeast three-hybrid, YBZ-1, SC-Leu-His + 0.5 mM 3-AT, 4 days). Settings: tags: N-Gal4 AD-HA kept; label: inside an RPR1-promoter hybrid RNA with tandem MS2 sites; ssRNA.
Method in brief: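 The interaction score is the log change in variant frequency from input to selection. Scores were computed in log2 with a pseudocount of 1 for absent variants, using Illumina sequencing of PCR-amplified repeat regions. The input came from four days on SC-Leu and the selection from four days on SC-Leu-His + 0.5 mM 3-AT. The cells were strain YBZ-1 (LexA–MS2 coat fusion, HIS3 reporter) co-expressing Pumilio-1 PUF domain libraries and matching RNA elements from a centromeric plasmid.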

Sequence	binding signal
GGCUAGAACUAGUGGAUCCCCCGGCGCCCGGCGGCUCGAGCCCGGGUAAGUGUAAAUCGUCUGCAUGCCGCCGGGCGCCAUGCCUGCAGGUCGACUCUAGAAAACAUG	3.95 log2 enrichment (interaction score)
GGCUAGAACUAGUGGAUCCCCCGGCGCCCGGCGGCUCGAGCCCGGGUAAGUGUAAAUGGUCUGCAUGCCGCCGGGCGCCAUGCCUGCAGGUCGACUCUAGAAAACAUG	3.18 log2 enrichment (interaction score)
GGCUAGAACUAGUGGAUCCCCCGGCGCCCGGCGGCUCGAGCCCGGGUAAGUGUAAAUUGUCUGCAUGCCGCCGGGCGCCAUGCCUGCAGGUCGACUCUAGAAAACAUG	4.79 log2 enrichment (interaction score)

Reference: PMC8384837, “Expanding the binding specificity for RNA recognition by a PUF domain”
